Screens (PubChem)
This is a sample that favours compounds with a hit; in the whole collection about 19% have one here.
SARS PLP yeast – blocks SARS-CoV papain-like protease in a yeast assay; S. cerevisiae expressing SARS-CoV PLpro, growth rescue; Potency, µM (highest dose often 32.9 µM), for inactives: at the top dose activity, positive = growth rescue, hits mostly activators; 330,000 tested, 0.19% active; AID 485353; calls by dose curve; also: potency is read from the fitted curve at half-maximal effect; 0% is about no effect; nearly all actives have a fitted effect of over 55% in size
CHX counter – counter-screen for Shiga toxin inhibitors: cycloheximide protein synthesis inhibition; cell reporter, cycloheximide protein synthesis inhibition counterscreen; max response, %; 300,000 tested, 12% active; in the data active = max response mostly above about 13%, no sharp cut-off; inactive = mostly below about 14%; also: read at 38.3 µM for the half of the compounds with a filed dose; 0% is about no effect
Shiga inhibitor – inhibitors of Shiga toxin in Vero cells | 290,000 tested, 9.2% active | Vero cells, Shiga toxin protein synthesis inhibition reporter | inhibition, % at 38.7 µM | AID 2315; in the data active = inhibition mostly above about 28%, no sharp cut-off; inactive = mostly below about 43%; also: 0% is about no effect
Pf growth 48h – inhibits P. falciparum growth in the first generation, 48 h; 310,000 tested, 5.9% active; Potency, µM (titrated, usually from 28.7 µM), for inactives: top-dose activity change, negative = inhibition, usual class: inhibitors; P. falciparum luciferase growth in erythrocytes, 48 h; also: potency is read from the fitted curve at half-maximal effect; % is scaled to controls: 0 for no effect and ±100 for the full control effect
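Luminescence readout; reporter = integrated firefly luciferase in P. falciparum. RBC culture at 2% hematocrit, 0.1% parasitemia final, 37 C/5% CO2; decreased signal taken as growth inhibition.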
Pf growth 96h – inhibits malaria parasite growth, 96 h | 320,000 tested, 6.9% active | Potency, µM (highest dose often 28.7 µM), inactives show at the top dose activity change, negative = inhibition, hits mostly inhibitors | AID 504834 | P. falciparum luciferase reporter growth, 96 h; also: potency is read from the fitted curve at half-maximal effect; % is scaled to controls: 0 for no effect and ±100 for the full control effect
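Luminescence readout: decreased luciferase signal marks inhibited growth of reporter-expressing P. falciparum in infected red cells (2% hematocrit, 0.05% parasitemia final), exposed to compound two generations (96 h, 37 C, 5% CO2).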
AMA1 RON2 block – AMA1-RON2 (P. falciparum) interaction inhibition. AlphaScreen AMA1-biotinylated RON2 peptide binding. Potency, µM (titrated, usually from 58.2 µM), inactives show at the highest dose activity change, negative = inhibition, most hits filed as inhibitors. 360,000 tested, 0.2% active;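 also: potency is read from the fitted curve at half-maximal effect; 0% = vehicle wells and -100% = peptide control; nearly all actives have a fitted effect of over 45% in size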
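AMA1 (3D7) with his tag at 25 nM final met compounds first, then biotinylated RON2 peptide at 25 nM; detection used donor plus acceptor beads, 10 µg/mL apiece, read by AlphaScreen after 30 min at room temperature.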
The depositor's hits bear a star; ? = inconclusive; . = no result given; ! = repeats disagree; [ ] = another dose, or the depositor's remark. Unless noted, calls follow the shape of the dose curve; as a rule, active = well fitted curve in the direction sought with a large enough effect; inconclusive = small, poorly fitted or top-dose-only effect, or another doubt; inactive = no such curve, though single readings can be large; an effect the other way counts as inactive or inconclusive.

SMILES	SARS PLP yeast	CHX counter	Shiga inhibitor	Pf growth 48h	Pf growth 96h	AMA1 RON2 block
CN(C)S(=O)(=O)c1cccc(NC(=O)c2c[nH]c3ccccc23)c1	0.6%	16.3*	63.8*	-16.4%	-12.3%	2.3%
COc1ccc(OCCCC(=O)OCC(=O)c2ccc3c(c2)NC(=O)CO3)cc1	-7.0%	.	.	4.6%	0.0%	-9.4%
O=C(COC(=O)Cn1c(C(F)(F)F)nc2ccccc21)Nc1ccc2c(c1)OCCO2	-0.1%	-2.2	-0.9	.	-6.6%	36.4%
CC1(C)OC(=O)C(=NNc2ccc(Cl)cc2)C(=O)O1	10.6%	59.8*	63.0*	.	-7.9%	-9.5%
CCOC(=O)N(C)C[C@@H]1OCc2ccccc2-c2c(n(C)c3ccccc23)C(=O)N([C@H](C)CO)C[C@H]1C	.	.	.	.	.	3.7%
CC(C)(C)c1ccc(-c2nnc3sc(-c4ccccn4)nn23)cc1	-4.5%	46.2*	91.3*	.	-23.6%	92.7%
Cc1cc(C)nc(Nc2ccc(C(=O)O)cc2)n1	-3.8%	13.4	2.9	.	77.8%	-2.8%
O=C1C(c2ccncc2)N(CCC2=CCCCC2)C(=O)CN1C1CCCCC1 (stereo not drawn)	1.6%	-2.7	-15.2	-5.7%	?	31.5%
CCc1ccc(Nc2nc(C)cc(C)n2)cc1	-1.7%	52.6*	52.4*	93.5%	109.2%	2.5%
c1ccc(-c2nc3nonc3nc2-c2ccccc2)cc1	-24.6%	0.7	24.9	11.7µM*	19.9%	?
CCN1C(=O)S/C(=C/c2cn(C)c3ccccc23)C1=O	24.6%	27.1*	43.7*	20.6%	?	0.0%
Cc1ccc(S(=O)(=O)Nc2ccc(S(=O)(=O)Nc3cc(C)nc(C)n3)cc2)cc1	-0.9%	6.9	36.4	-4.3%	33.2%	-3.8%
CCN1CCN(CCCN(Cc2ccco2)C(=S)Nc2ccccc2Cl)CC1	-3.0%	-7.4	-6.3	33.7%	1.85µM*	-9.2%
N#Cc1c(N2CCN(C(=O)c3ccccc3)CC2)nc(-c2ccccc2)c2c1CCCC2	2.0%	-1.2	-7.5	.	13.1µM*	8.0%
CN(Cc1nccn1C)C(=O)c1cc(COc2ccc3ncccc3c2)on1	-0.5%	-2.1	5.5	-10.2%	11.0%	-9.9%
COc1ccc(-c2nc(C#N)c(NC(C)C)o2)cc1	-1.1%	40.7*	73.6*	0.0%	16.1%	3.7%
O=C(Cc1c(C(=O)O)[nH]c2ccccc12)Nc1ccc2c(c1)OCO2	0.1%	5.9	15.9	?	13.1µM*	-11.4%
COCCNC(=O)c1ccc2c(Cl)c3c(nc2c1)CCC3	-1.1%	45.9*	77.0*	109.6%	23.4%	1.5%
CCOc1ccc2ccc(OCC)c(/C=N/n3cnnc3)c2c1	-4.5%	9.4*	30.7	0.1%	21.1%	-4.7%
COc1ccc(/C=C(/NC(=O)c2ccccc2OC)C(=O)Nc2ccc(C(=O)O)cc2)cc1	-6.0%	1.3	-14.5	-8.6%	9.28µM*	6.8%
COc1cc(C2Nc3ccc4ccccc4c3C3=C2C(=O)CC(C)(C)C3)ccc1OC(C)C(=O)O (stereo not drawn)	-1.7%	12.8	28.8	1.65µM*	?	-4.2%
CC1=NN(c2ccccc2)C(=O)C1C(=O)C(=O)Nc1ccc(F)cc1 (stereo not drawn)	-4.9%	30.1*	78.7*	364.9%	199.0%	-6.4%
O=c1/c(=C/c2ccc(O)c([N+](=O)[O-])c2)sc2nc3ccccc3n12	-1.1%	32.5*	94.3*	10.8%	?	-3.4%
CCOC(=O)c1cnc(-n2nc(C)cc2C)nc1NCc1ccc2c(c1)OCO2	-15.1%	-1.2	-15.4	4.65µM*	.	17.4%
O=C(NCCCNC(=O)c1cnccn1)c1ccc(Br)cc1	1.9%	-6.9	-5.2	-7.1%	?	32.4%
SMILES	SARS PLP yeast	CHX counter	Shiga inhibitor	Pf growth 48h	Pf growth 96h	AMA1 RON2 block
COc1ccc(OC)c(NC(=O)NNC(=O)COc2ccc(F)cc2F)c1	5.1%	-2.0	-7.5	35.0%	56.6%	34.8%
CCOc1ccc(C(=O)NC(=S)Nc2ccc(NC(=O)c3ccco3)c(C)c2)cc1[N+](=O)[O-]	3.3%	-8.0	-12.7	10.7%	-5.6%	67.5%
O=C(N/N=C/c1cccc(Br)c1)c1ccc(Cn2cc(Br)cn2)o1	11.6%	17.1	55.8*	-11.3%	?	-10.3%
COc1ccc(S(=O)(=O)N2CCCCC2)cc1NC(=O)CN1CCN(C(C)=O)CC1	-0.3%	-4.1	14.2	?	-0.2%	-21.9%
CN(C)c1ccc(-c2sc(Nc3ccccc3)n[n+]2-c2ccc(F)cc2)cc1	2.6%	35.9*	50.4*	40.4%	?	-5.4%
Cn1nccc1NC(=O)COCC(=O)O	0.8%	-1.3	-10.1	?	0.0%	4.5%
Cc1nn(-c2ccccc2)c2c1C(c1ccccc1)C(C#N)=C(N)O2 (stereo not drawn)	-6.1%	-0.7	-2.0	-12.4%	.	-9.2%
CCOC(=O)C1CCN(CC(=O)c2ccc(O)c(C)c2O)CC1	10.9%	-2.0	0.4	-9.8%	?	-5.1%
CCOc1ccc(C(=O)OC2CCCN(C)C2)cc1 (stereo not drawn)	1.4%	9.7	37.1	-6.1%	10.4µM*	-0.7%
O=C(Cc1cccc2ccccc12)N/N=C/c1ccc(Sc2cccc3cccnc23)o1	3.3%	-1.2	-10.0	.	6.57µM*	.
COc1ccc(-c2ncc3ccccn23)cc1OC	0.0%	24.1*	9.6	?	0.0%	-4.8%
CCCCCCCC/C=C/CCCCCCCC(=O)NCCOP(=O)(O)O	.	-4.8	-1.1	.	.	.
Cc1c(OCC(=O)NCC(O)c2ccccc2)ccc2c3c(c(=O)oc12)CCC3 (stereo not drawn)	5.4%	1.7	-6.8	-14.8%	11.7µM*	-11.6%
COCCN(C)C(=O)CCc1nnc(Cc2ccc(-c3ccccc3)cc2)o1	-1.0%	9.9	-14.5	-11.1%	-10.2%	11.5%
CC(C)CCOc1ccc(C(=O)NN2C(=O)NC3(CCCCC3)C2=O)cc1	-5.1%	.	.	3.2%	12.2%	1.0%
COc1ccc(CNC(=O)CN2C(=O)C3CCCN3c3ncc(Cl)cc32)cc1 (stereo not drawn)	-5.4%	-1.6	-6.4	?	.	4.1%
Oc1cc2ccccc2nc1-c1ccccc1Cl	-3.7%	-0.9	11.1	7.38µM*	?	-1.2%
COc1ccc2cc(C3NC(=O)c4ccccc4N3)c(Cl)nc2c1 (stereo not drawn)	0.9%	6.7	-3.8	?	-19.9%	6.3%
CCN(CC)c1ccc(C2C3CCCCC3(O)CCN2CC(=O)N2CCCCC2)cc1 (stereo not drawn)	6.3%	1.3	-17.0	?	?	-9.9%
Cc1ccc2cc(CN(CC3CCCO3)C(=O)Nc3ccccc3F)c3nnnn3c2c1 (stereo not drawn)	0.6%	45.0*	83.6*	41.9%	?	1.8%
O=C(Nc1ccc(Cl)cc1Cl)N1CCN(c2ncccn2)CC1	-2.6%	26.8	23.3	32.8%	24.7%	-4.3%
Cc1ccc(N=C/C(C(=O)C(F)(F)F)=C(\O)c2ccco2)cc1Cl	-17.4%	59.7*	106.2*	1.0%	40.6%	-14.9%
COc1cc(/C=N/N(C)c2ccccc2)ccc1O	-5.0%	31.1*	88.5*	305.3%	.	-19.8%
CCc1ccccc1NC(=O)CNC(=O)c1cn(Cc2ccccc2)nc1-c1cccnc1	-10.4%	.	.	?	5.86µM*	-6.2%[11.6 µM]
COCCCN1C(=O)C(=O)/C(=C(/O)c2ccc(S(=O)(=O)N3CCOCC3)cc2)C1c1cccc(Cl)c1 (stereo not drawn)	-2.9%	-3.5	-5.8	8.9%	-1.8%	-2.8%
COCCn1c(SC)nnc1-c1c[nH]c2ccccc12	-3.3%	6.3	23.9	.	?	3.0%
